Screens as filed in PubChem BioAssay.
Compounds with a hit are over-represented: about 2.7% of the library has one in this group of screens.
A549 tox-1: A549 cytotoxicity, counter-screen for Nrf2 inhibitors; A549 ARE-Fluc cells, CellTiter-Fluor viability, 18-24 h; Potency, µM (titrated, usually from 46 µM), inactives show at the top dose activity change, negative = cytotoxicity, most hits filed as inhibitors; 390,000 compounds, 0.16% hits; AID 504648; also: potency is read from the fitted curve at half-maximal effect; % is scaled to controls: 0 for no effect and ±100 for the full control effect
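A549 ARE_Fluc cells in 5% FBS OPTI-MEM were exposed to compounds in concentration-response for 18-24 h at 37 deg C. Viability was read by CellTiter-Fluor fluorescence (Ex 405/Em 525) after 30 min, before the luciferase read.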
ALOX12 inh: ALOX12 (human) lipoxygenase inhibition. Potency, µM (doses to about 108 µM), for inactives: top-dose activity change, negative = inhibition, actives largely listed as inhibitors. purified 12hLO, xylenol orange hydroperoxide absorbance. 580,000 compounds, 1.1% hits. AID 1671190; also: potency is read from the fitted curve at half-maximal effect; % is scaled to controls: 0 for no effect and ±100 for the full control effect
Target sequence (P18054 whole entry, looked up): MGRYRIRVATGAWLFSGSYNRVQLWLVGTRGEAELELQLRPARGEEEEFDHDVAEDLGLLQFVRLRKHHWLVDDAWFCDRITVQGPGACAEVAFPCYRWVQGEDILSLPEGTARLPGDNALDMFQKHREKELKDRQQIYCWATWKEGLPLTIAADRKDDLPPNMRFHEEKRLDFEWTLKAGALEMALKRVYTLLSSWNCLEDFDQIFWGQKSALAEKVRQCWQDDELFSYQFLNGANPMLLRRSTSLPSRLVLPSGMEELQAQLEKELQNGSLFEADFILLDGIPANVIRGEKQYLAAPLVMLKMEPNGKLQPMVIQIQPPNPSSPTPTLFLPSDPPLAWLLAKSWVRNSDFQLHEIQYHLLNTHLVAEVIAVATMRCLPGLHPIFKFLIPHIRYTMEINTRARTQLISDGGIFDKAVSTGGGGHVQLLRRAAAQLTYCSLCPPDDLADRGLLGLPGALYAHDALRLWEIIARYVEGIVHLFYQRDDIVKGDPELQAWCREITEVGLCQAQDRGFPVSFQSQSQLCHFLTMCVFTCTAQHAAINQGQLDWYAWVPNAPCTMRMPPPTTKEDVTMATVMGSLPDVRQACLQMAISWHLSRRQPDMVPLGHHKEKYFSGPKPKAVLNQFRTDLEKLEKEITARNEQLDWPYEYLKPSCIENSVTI
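Purified human 12hLO at 150 nM in 25 mM Hepes, 0.01% Triton X-100, pH 7.0, preincubated 15 min at room temperature with compound. Reaction started with 40 uM arachidonic acid, 30 min at room temperature. Hydroperoxide measured by Fe-xylenol orange, 573/405 nm absorbance ratio.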
ERG Ets-DNA blk: inhibitors of human ERG Ets domain-DNA interaction; fluorescence polarization, His-ERG Ets domain / labelled DNA; P11308; Potency, µM (titrated, usually from 76.9 µM), without a hit: at the highest dose FP activity, negative = inhibition, most hits filed as inhibitors; 370,000 compounds, 0.028% hits; active = well fitted inhibition curve with a large enough effect in the polarisation, with a control signal flat; inconclusive = small, poorly fitted or top-dose-only effect, or effect the other way, or a change in a side signal; inactive = no such curve, though single readings can be large or run the other way; the % refers to the polarisation;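 also: polarization taken with two DNA probes labelled with fluorescein and Texas red; potency is read from the fitted curve at half-maximal effect; % of control where 0% means no effect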
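His-tagged ERG Ets domain (1 uM in the protein solution; 300mM KCl, 50mM Tris-HCl, 1mM EDTA, 1mM DTT, pH 7.5) received compound, then a probe mix of 5 nM fluorescein-DNA and 100nM Texas-615-DNA. Fluorescence polarization was read for both dyes.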
Nrf2 activator: Nrf2 pathway activation. AREc32 ARE-luciferase reporter (MCF7-derived line), luminescence, 24 h. Potency, µM (series often up to 46.1 µM), for the others: at the top dose activation, most hits filed as activators. 410,000 compounds, 0.31% hits. AID 624171; also: potency is read from the fitted curve at half-maximal effect; % of control where 0% means no effect; nearly all actives have a fitted effect of over 65% in size
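AREc32 cells carrying an ARE-driven firefly luciferase, 1000 cells/well in OPTI-MEM with 5% FBS, dosed after overnight attachment and incubated 24 hr at 37 deg C. Steady-Glo luminescence read after 30 min at RT.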
Nrf2 block: Nrf2 pathway inhibition | Potency, µM (titrated, usually from 46 µM), inactives show at the top dose activity change, negative = inhibition, hits mostly inhibitors | 360,000 compounds, 2.1% hits | A549 ARE-Fluc reporter, luciferase luminescence, 18-24 h | AID 504444; also: potency is read from the fitted curve at half-maximal effect; % is scaled to controls: 0 for no effect and ±100 for the full control effect; nearly all actives have a fitted effect of over 60% in size
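A549 ARE_Fluc cells (5000/well, 5% FBS OPTI-MEM) pre-incubated 2 h, then treated with compounds 18-24 h at 37C/5% CO2 in concentration-response. CellTiter-Fluor viability read first; BugLite luciferase luminescence after 15 min at room temperature gives Nrf2 activity.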
LDHA inh: inhibitors of human lactate dehydrogenase A; P00338; purified LDHA, NADH/diaphorase-resazurin fluorescence; active compounds read low; activity change, % (values are at about 110 or 230 µM); 480,000 compounds, 0.15% hits; AID 1347041; in the data active = activity change below about -30%; inconclusive = mostly about -25% to -30%;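 also: plate controls were DMSO wells for no effect and wells without enzyme for full effect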
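Enzyme activity of human lactate dehydrogenase 5 (2 nM; 0.06 mM NADH, 0.2 mM pyruvate, 5 min, RT) is measured via a resazurin/diaphorase fluorescence readout of residual NADH.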
FLuc enzyme inh: firefly luciferase inhibition, Nrf2 hit validation. shares compounds with Nrf2 block. purified firefly luciferase, luminescence inhibition. Potency, µM (titrated, usually from 57.5 µM), for the others: at the highest dose activity change, negative = inhibition, actives largely listed as inhibitors. 1,400 compounds, 4% hits; also: potency is read from the fitted curve at half-maximal effect; % is scaled to controls: 0 for no effect and ±100 for the full control effect; nearly all actives have a fitted effect of over 65% in size
A549 tox-2: A549 cytotoxicity, Nrf2 inhibitor counterscreen; Potency, µM (titrated, usually from 46.1 µM), for the others: at the highest dose activity change, negative = cytotoxicity, usual class: inhibitors; A549 ARE-Fluc cells, cytotoxicity counterscreen; shares compounds with Nrf2 block; 1,400 compounds, 2% hits; AID 720523;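 also: potency is read from the fitted curve at half-maximal effect; cells exposed to compounds for 18 to 24 hours; % is scaled to controls: 0 for no effect and ±100 for the full control effect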
ARE-Fluc inh: confirmation of Nrf2 inhibitors in A549 ARE reporter cells. shares compounds with Nrf2 block. Potency, µM (top dose mostly 46.1 µM), for the others: top-dose activity change, negative = inhibition, hits mostly inhibitors. A549 ARE-firefly luciferase reporter, luminescence. 1,400 compounds, 74% hits; also: potency is read from the fitted curve at half-maximal effect; % is scaled to controls: 0 for no effect and ±100 for the full control effect; nearly all actives have a fitted effect of over 65% in size
Numbers without * were called inactive. Unless noted, calls follow the shape of the dose curve; as a rule, active = well fitted curve in the direction sought with a large enough effect; inconclusive = small, poorly fitted or top-dose-only effect, or another doubt; inactive = no such curve, though single readings can be large; an effect the other way counts as inactive or inconclusive.

COc1ccc(/C=N/NS(=O)(=O)c2ccc(C)cc2)cc1OC(=O)c1ccc(C)cc1 was read as A549 tox-1 -3%, ALOX12 inh -45%, ERG Ets-DNA blk -9%, Nrf2 activator -4%, Nrf2 block 5.2µM*, LDHA inh -2, FLuc enzyme inh 1% and A549 tox-2 2%.
`O=C(NNC(=O)c1cccc(S(=O)(=O)N2CCc3ccccc32)c1)c1ccccc1` gave A549 tox-1 -28%, ALOX12 inh -3%, ERG Ets-DNA blk -2%, Nrf2 activator 5%, Nrf2 block 8.2µM*, LDHA inh -1, FLuc enzyme inh -19%, A549 tox-2 -2% and ARE-Fluc inh 5.2µM*.
`CC12CC3CC(C1)CC(c1ccc(O)cc1)(C3)C2` gave ALOX12 inh inconclusive and LDHA inh 10.
For COc1ccccc1Oc1ccc2c(c1)C(=O)N(c1cccc(O)c1)C2=O the results were A549 tox-1 -11%, ALOX12 inh -19%, ERG Ets-DNA blk 5%, Nrf2 activator 4%, Nrf2 block -9% and LDHA inh -5.
Screening O=C(OCC(=O)N(/N=C/c1ccccc1)c1cccc(C(F)(F)F)c1)c1cc(Cl)ccc1[N+](=O)[O-] returned ALOX12 inh inconclusive and LDHA inh 8.
Screening Cc1ccccc1-n1ncc2c(SCC(=O)NC3CCCC3)ncnc21 returned A549 tox-1 -20%, ALOX12 inh 0%, ERG Ets-DNA blk -3%, Nrf2 activator 0%, Nrf2 block 8.2µM*, LDHA inh -6, FLuc enzyme inh 0%, A549 tox-2 -4% and ARE-Fluc inh 15µM*.
For C=CCN1C(=O)COc2ccc(NC(=O)c3cc(=O)c4c(C)cc(C)cc4o3)cc21 the results were ALOX12 inh -19% and LDHA inh -9.
`Cc1cc(NC(=O)C(C)OC(=O)/C(=C/c2cccs2)c2cccs2)on1` (configuration not stated) gave ALOX12 inh inconclusive and LDHA inh 7.
Screening CC(=NNC(=S)N1CCC1)c1ccccn1 returned A549 tox-1 inconclusive, ALOX12 inh 50µM*, Nrf2 activator inconclusive, Nrf2 block 0.13µM*, LDHA inh 2, FLuc enzyme inh -18%, A549 tox-2 inconclusive and ARE-Fluc inh 0.65µM*.
`C=C(C)COc1cccc(N)c1` gave ALOX12 inh inconclusive and LDHA inh 17.
N#CCc1ccc(NC(=O)c2ccc(CN3CCc4ccccc4C3)cc2)cc1 was read as A549 tox-1 0%, ALOX12 inh 0%, ERG Ets-DNA blk -1%, Nrf2 activator 4%, Nrf2 block 5.2µM*, LDHA inh 0, FLuc enzyme inh -15%, A549 tox-2 7% and ARE-Fluc inh inconclusive.
For Cc1c(C(=O)N2CCCCC2)oc2ccc(S(=O)(=O)N3CC(C)CC(C)C3)cc12 (configuration not stated) the results were A549 tox-1 -12%, ERG Ets-DNA blk -8%, Nrf2 activator 2%, Nrf2 block 9.2µM*, LDHA inh -1, FLuc enzyme inh -1%, A549 tox-2 -14% and ARE-Fluc inh 9.2µM*.
Cc1ccc(C(C(=O)NCC2CCCO2)N(Cc2ccccc2)C(=O)c2ccc(-c3ccccc3)[nH]2)o1 (configuration not stated) was read as A549 tox-1 inconclusive, ALOX12 inh -22%, ERG Ets-DNA blk -2%, Nrf2 activator 0%, Nrf2 block inconclusive and LDHA inh 2.
For CC(C(=O)Nc1ccc(O)cc1)c1cccc(C(=O)c2ccccc2)c1 (configuration not stated) the results were A549 tox-1 -26%, ALOX12 inh -10%, ERG Ets-DNA blk 1%, Nrf2 activator 3%, Nrf2 block 9.2µM*, LDHA inh -3, FLuc enzyme inh -15%, A549 tox-2 2% and ARE-Fluc inh inconclusive.
Screening CN(C)c1ccc(NC(=O)c2cccc3ccccc23)cc1 returned ALOX12 inh inconclusive and LDHA inh 4.
For O=c1[nH]c2ccc(-c3csc(Nc4ccccc4F)n3)cc2o1 the results were ALOX12 inh inconclusive and LDHA inh 0.
`Cc1c(Br)cc(C(=O)O)cc1Br` gave ALOX12 inh -27% and LDHA inh 3.
For O=C(Nc1ccc2oc(-c3cccnc3)nc2c1)c1ccc(-c2cccc(OC(F)(F)F)c2)o1 the results were A549 tox-1 -3%, ALOX12 inh -13%, ERG Ets-DNA blk -23%, Nrf2 activator 4%, Nrf2 block 1.5µM*, LDHA inh 8, FLuc enzyme inh -24%, A549 tox-2 -9% and ARE-Fluc inh 1.8µM*.
Screening CCOC(=O)N1CCN(C(=O)c2oc3ccc(S(=O)(=O)N4CCCCC4)cc3c2C)CC1 returned A549 tox-1 3%, ALOX12 inh 11%, ERG Ets-DNA blk 1%, Nrf2 activator -1%, Nrf2 block inconclusive and LDHA inh -4.
For CC(NC(=O)CSc1nnc(-c2ccccc2)o1)c1ccc2c(c1)CCCC2 (configuration not stated) the results were ALOX12 inh inconclusive and LDHA inh 0.
Screening COc1ccc(N2CCN(C(=O)COc3cccc4ccccc34)CC2)cc1 returned A549 tox-1 inconclusive, ERG Ets-DNA blk -5%, Nrf2 activator -1%, Nrf2 block 2.6µM*, LDHA inh 1, FLuc enzyme inh -6%, A549 tox-2 8% and ARE-Fluc inh -5%.
`COCCn1c(-c2ccc(OCc3ccccc3)c(OC)c2)nc2c1c(=O)[nH]c(=O)n2CC(C)C` gave ALOX12 inh -2% and LDHA inh 1.
CCOC(=O)Cc1ccc(NS(=O)(=O)c2ccc(SC)cc2)cc1 was read as A549 tox-1 -8%, ALOX12 inh -78%, ERG Ets-DNA blk 8%, Nrf2 activator 1%, Nrf2 block inconclusive and LDHA inh -1.
`O=C(COc1cccc2ccccc12)N1CCN(c2ccccc2)CC1` gave A549 tox-1 2%, ALOX12 inh 0%, ERG Ets-DNA blk 8%, Nrf2 activator 1% and LDHA inh -1.
